The sample as a whole holds a higher share of hits than the screen did.
IDE exosite inh – insulin-degrading enzyme (human) exo-site inhibition; 6.3% of 17,000 active; AID 1259349; purified IDE, FL-6b probe fluorescence polarization; active compounds read low; z-score at 20 µM; P14735;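 active = z-score of -3 or lower, meaning strong loss of probe binding signal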;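 also: His-tagged human IDE residues 42-1019 made in E. coli with 30 nM FL-6b probe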
Active calls of the source: *.

Results for O=S(=O)(c1ccc(F)cc1)N1CCCCN2[C@H](C1)[C@@H](c1ccc(-c3cncnc3)cc1)[C@@H]2CO ?
IDE exosite inh: 0.5

How did COCC(=O)Nc1ccc2c(c1)[C@H]1C[C@H](CC(=O)N3CCOCC3)O[C@@H](CO)[C@H]1O2 do in these assays?
IDE exosite inh: 0.42

Results for O=C(c1ccc2c(c1)OCO2)N1CC(=O)N2[C@H](C1)[C@H](c1ccc(C#CC3CCCC3)cc1)[C@@H]2CO ?
IDE exosite inh: 0.63

What do the screens show for `CCCNC(=O)N1[C@H](CO)[C@H](c2ccccc2-c2ccccc2)[C@@H]1C#N`?
IDE exosite inh: 1.8

What do the screens show for `CC(=O)N(CC(C)C)C[C@H]1[C@@H](c2ccc(C3=CCCC3)cc2)[C@@H](CO)N1C(C)=O`?
IDE exosite inh: 5.3

Results for COc1cccc(CNC(=O)C[C@H]2CC[C@@H]3[C@@H](COc4ccc(NC(=O)c5cccs5)cc4C(=O)N3C)O2)c1 ?
IDE exosite inh: -0.15

How did CC[C@H]1C/C=C\C[C@H](CC)NC(=O)[C@@H](C)CC(=O)N1 do in these assays?
IDE exosite inh: 1.1

How did N#C[C@@H]1N[C@H](CO)[C@H]1c1ccc(C2=CCCC2)cc1 do in these assays?
IDE exosite inh: 1.6

What do the screens show for `CNC[C@@H]1OCCCC[C@@H](C)Oc2ccc(NS(=O)(=O)c3ccc(F)cc3)cc2C(=O)N([C@@H](C)CO)C[C@H]1C`?
IDE exosite inh: 0.19

Results for C[C@H]1CN([C@@H](C)CO)C(=O)c2cc(NC(=O)C3CC3)ccc2O[C@H]1CN(C)S(=O)(=O)c1ccccc1 ?
IDE exosite inh: 0.3

How did CCCC#Cc1ccc([C@H]2[C@H](CO)N3CCCCN(Cc4cccnc4)C[C@@H]23)cc1 do in these assays?
IDE exosite inh: 0.4

What do the screens show for `O=C(C1CCOCC1)N1CC(=O)N2[C@@H](CO)[C@H](c3ccc(C4=CCCC4)cc3)[C@@H]2C1`?
IDE exosite inh: 1.1

How did Cc1ccccc1-c1ccc(C2[C@H]3CNC[C@@H]2N3C(=O)Nc2ccc(F)cc2)cc1 (stereo not given in full) do in these assays?
IDE exosite inh: -0.67

How did COc1cccc(-c2ccccc2[C@@H]2[C@@H](C#N)N(C(=O)Cc3ccccc3)[C@H]2CO)c1 do in these assays?
IDE exosite inh: -1.1

What do the screens show for `COc1cccc(-c2ccccc2[C@@H]2[C@H](C#N)N(C(=O)Cc3ccccc3)[C@H]2CO)c1`?
IDE exosite inh: 0.95

How did CN1C(=O)c2cc(NC(=O)c3cnccn3)ccc2OC[C@@H]2O[C@@H](CC(=O)NCC3CCCCC3)CC[C@H]21 do in these assays?
IDE exosite inh: -0.028

How did CCCC#Cc1ccc([C@@H]2[C@H]3CN(C(=O)Nc4ccccc4F)CC(=O)N3[C@H]2CO)cc1 do in these assays?
IDE exosite inh: -0.21

How did CCCN(C)C[C@@H]1OCCCC[C@H](C)Oc2ccc(NC(=O)CCCN(C)C)cc2C(=O)N([C@@H](C)CO)C[C@@H]1C do in these assays?
IDE exosite inh: -0.38

Results for O=C(c1ccncc1)N1CC(=O)N2[C@@H](CO)[C@@H](c3ccc(-c4ccccc4F)cc3)[C@@H]2C1 ?
IDE exosite inh: -1.6

How did CN(C)C(=O)c1cccc(-c2ccc([C@@H]3[C@H]4CN(C(=O)Cc5ccccc5)CC(=O)N4[C@H]3CO)cc2)c1 do in these assays?
IDE exosite inh: 0.16

Results for O=C(NC1CCCC1)N1CC(=O)N2[C@@H](CO)[C@H](c3ccc(-c4cccnc4)cc3)[C@@H]2C1 ?
IDE exosite inh: -4.9*

Results for CN(C)C(=O)c1ccc(-c2ccc([C@H]3[C@H]4CN(C(=O)C5CC5)CCCCN4[C@H]3CO)cc2)cc1 ?
IDE exosite inh: 2.2

How did COc1ccccc1-c1ccc([C@H]2[C@@H](CO)N3CCCCN(C(=O)NC4CCCC4)C[C@H]23)cc1 do in these assays?
IDE exosite inh: -19*

What do the screens show for `COc1cccc(C#Cc2ccc([C@H]3[C@@H](CO)N4C(=O)CN(C(=O)c5ccccc5)C[C@H]34)cc2)c1`?
IDE exosite inh: -3.8*

What do the screens show for `CC(=O)N1CCCCN2[C@H](CO)[C@@H](c3ccc(C#Cc4ccccc4F)cc3)[C@H]2C1`?
IDE exosite inh: -5.2*

What do the screens show for `CC(C)NC(=O)N[C@H]1CC[C@H](CC(=O)NCCCN(C)C)O[C@@H]1CO`?
IDE exosite inh: 1.7

Results for COCC(=O)N(C)C[C@@H]1[C@@H](c2ccc(-c3cccnc3)cc2)[C@H](CO)N1C(C)=O ?
IDE exosite inh: 0.011

What do the screens show for `COc1ccc2c3c([nH]c2c1)[C@H](CO)N(Cc1ccccn1)CC31CCN(C(C)=O)CC1`?
IDE exosite inh: -2.8

Results for COc1ccc(C#Cc2ccc([C@@H]3[C@@H](CO)N4CCCCN(Cc5ccncc5)C[C@@H]34)cc2)cc1 ?
IDE exosite inh: 4.3

How did O=C(Nc1ccc(C(F)(F)F)cc1)N[C@H]1C=C[C@H](CC(=O)N2CCCCC2)O[C@@H]1CO do in these assays?
IDE exosite inh: 0.52

How did COc1ccccc1-c1ccc([C@H]2[C@@H](C#N)N(C(=O)C3CC3)[C@H]2CO)cc1 do in these assays?
IDE exosite inh: -5.3*

What do the screens show for `N#C[C@@H]1[C@H](c2ccc(C#Cc3ccccc3F)cc2)[C@H](CO)N1C(=O)C1CCC1`?
IDE exosite inh: 3.6

Screens (PubChem)
